In PubChem BioAssay (NCATS):
Several values for one entry are separate records, joined by “and”; a condition that tells them apart may be missing. Identical values can stand only once. Inconclusive results are not listed. Activity calls are given as the source filed them. Unless noted, the call rests on the fitted dose curve; in most records, active means well fitted curve in the direction sought with a large enough effect; inconclusive means small, poorly fitted or top-dose-only effect, or another doubt; inactive means no such curve, though single readings can be large; an effect the other way counts as inactive or inconclusive.

Columns and labels:
[1] = system: Zika virus NS2B-NS3 protease; assay: Primary screen GU AMC qHTS for Zika virus inhibitors (AID 1347154);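 further: 0% = no-inhibitor control and -100% = no-enzyme control; nearly all actives have a fitted effect of over 70% in size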
Procedure, shortened: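 Unlinked Zika NS2B hydrophilic domain/NS3 protease domain noncovalent complex (25 nM final) in 10 mM Tris-HCl pH 8.0, 0.01% Tween 20, with AMC peptide substrate. Fluorescence (ex 340, em 450 nm) change over 15 min, room temperature; percent inhibition fitted to 4-parameter Hill equation.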

[2] = Primary qHTS for small molecule stabilizers of the endoplasmic reticulum resident proteome: Secreted ER Calcium Modulated Protein (SERCaMP) assay (AID 1508630); further: on the % scale 0 is the no-effect control and ±100 the full control effect
Procedure, shortened: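 GLuc-SERCaMP-expressing SH-SY5Y cells, pretreated 16 h with compound, are challenged with thapsigargin to empty ER calcium stores; after 4 h, coelenterazine is added directly to the medium and luminescence is imaged.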

[3] = AP1 Signaling Pathway (AID 357; active means well fitted curve in either direction with a large enough effect, not every such curve was filed as active;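 further: ME-180 reporter cells stimulated with EGF at its EC50 level; on the % scale 0 is the no-effect control and ±100 the full control effect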); conditions: ME-180 AP-1-bla reporter, EGF-induced, beta-lactamase ratio, 5 h; at 38 µM (top of the series)
Procedure, shortened: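 Cells are seeded overnight, exposed to compound titrations and an EC50 level of EGF for 5 hours at 37 °C, then loaded with CCF4 dye for 2.5 hours. Beta-lactamase activity under the AP-1 element is read as a blue/green ratio.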

[4] = target: Cytochrome P450 1A2 (Homo sapiens) (UniProt P05177); assay: p450-cyp1a2 (AID 410; calls by dose curve;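 further: -100% = full effect of reference inhibitor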)
Procedure, shortened: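 Luminescent readout of luciferin formed from Luciferin-ME by human CYP1A2; data normalized against complete inhibition by 57 uM furafylline. Enzyme 20nM, substrate 100uM at Km, 100mM KPO4 buffer, 60 min reaction at room temperature.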

[5] = NFAT Signaling Pathway (AID 444; active means well fitted curve in either direction with a large enough effect, not every such curve was filed as active;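 further: carbachol stimulus at about its EC50 of 1 µM final; on the % scale 0 is the no-effect control and ±100 the full control effect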); conditions: Jurkat NFAT-bla M1, carbachol, beta-lactamase ratio, 5 h; at 38 µM (top of the series)
Procedure, shortened: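 Jurkat cells carrying an NFAT-driven β-lactamase reporter and co-transfected muscarinic M1 receptor were treated with compound plus carbachol (1 uM final, an EC50 level) for 5 h at 37 °C. CCF4 loading followed for 1 h at RT; 460/530 nm ratio gave %activity.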

[6] = Stat Signaling Pathway (AID 446; active means well fitted curve in either direction with a large enough effect, not every such curve was filed as active;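 further: ME-180 cervical cancer cells given 40 pM IL-6 alongside compound; SIE-controlled beta-lactamase reporter measured as 460/530 nm FRET emission ratio; on the % scale 0 is the no-effect control and ±100 the full control effect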); conditions: ME-180 SIE beta-lactamase reporter, IL-6 stimulated, 5 h; at 38 µM (top of the series)
Procedure, shortened: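 Screening format detects activators and inhibitors alike: ME-180 SIE-bla cells stimulated at 40 pM IL-6 for 5 hrs with compound, then dual-emission beta-lactamase read at 405 nm excitation.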

[7] = target: Glucocorticoid receptor (Homo sapiens) (UniProt P04150); assay: GR-GFP Redistribution (AID 450;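 active means compounds whose dose series gives a full or clear partial fitted curve of increased nuclear translocation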; further: potency means the concentration at half of the fitted maximal effect); conditions: U2OS GR-GFP nuclear translocation, laser cytometry, 2 h
[8] = target: Glucocorticoid receptor (Homo sapiens) (UniProt P04150); assay: GR-EFC Redistribution (AID 451; calls by dose curve; further: potency means the concentration at half of the fitted maximal effect); conditions: CHO-K1 GR-EFC translocation, beta-gal luminescence, 2 h
Procedure, shortened: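 CHO-K1 cells stably expressing nuclear-localized β-gal enzyme acceptor and GR fused C-terminally to the enzyme donor fragment; ligand-driven nuclear translocation restores β-gal by complementation. Compounds titrated up to 46 uM final, 2 h at 37 °C; luminescence read.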

[9] = target: Mitogen-activated protein kinase 10 (Mus musculus) (UniProt Q61831); assay: JNK3 AlphaScreen Assay (AID 530; active means well fitted curve in either direction with a large enough effect, not every such curve was filed as active)
Procedure, shortened: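 Inhibitors reduce antibody binding to phosphorylated biotin-cJun, lowering AlphaScreen luminescence. Lysates from HepG2 cells pre-activated by IL-1beta plus TNF-alpha supplied JNK3; compounds were titrated.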

[10] = target: 3',5'-cyclic-AMP phosphodiesterase 4B (Homo sapiens) (UniProt Q07343); assay: qHTS Assay for Inhibitors of PDE-IV (AID 607; active means well fitted activation curve with a large enough effect in the main read-out, with a control signal flat, not every such curve was filed as active; further: % of control where 0% means no effect)
Procedure, shortened: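 The readout is membrane depolarisation from a cAMP-sensing CNG channel, detected with a potential dye at ex 535/em 590. Cells were HEK293-derived (endogenous PDE-IV) at 1000 cells/well, titrated up to 22.9 uM final.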

[11] = target: Guanine nucleotide-binding protein G(i) subunit alpha-1 (Homo sapiens) (UniProt P63096); assay: qHTS Assay for Inhibitors of RGS12 GoLoco Motif Activity (Green Fluorophore) (AID 879);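 further: 0% = labeled peptide with Gαi1 and full inhibition = labeled peptide alone without protein; negative values mean loss of peptide binding seen as reduced polarization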
Procedure, shortened: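 Fluorescence polarization assay: 50 nM Gαi1 with 10 nM FITC-labeled RGS12 GoLoco peptide in 10 mM Tris pH 7.5, 150 mM NaCl, 0.1 mM GDP, 0.05% NP40, 10 min at room temperature with compound.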

[12] = target: Cytochrome P450 2C9 (Homo sapiens) (UniProt P11712); assay: qHTS Assay for Inhibitors and Substrates of Cytochrome P450 2C9 (AID 883); further: on the % scale 0 is the no-effect control and ±100 the full control effect; nearly all actives have a fitted effect of over 60% in size
Procedure, shortened: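 Human CYP2C9 (10nM) hydroxylated Luciferin-H (100uM, at its KM) to luciferin in 25mM KPO4. Compound was preincubated 10 min at 37C, then NADPH regeneration started a 60 min reaction at 37C. Luminescence was read after detection reagent, normalized to 57uM sulphaphenazole.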

[13] = target: Cytochrome P450 3A4 (Homo sapiens) (UniProt P08684); assay: qHTS Assay for Inhibitors and Substrates of Cytochrome P450 3A4 (AID 884); further: on the % scale 0 is the no-effect control and ±100 the full control effect; nearly all actives have a fitted effect of over 50% in size
Procedure, shortened: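 20 nM human CYP3A4 with 25 uM Luciferin-PPXE (at KM) in 200 mM KPO4, preincubated 10 min with compound; NADPH regeneration started a 60 min RT reaction. Luciferin detected by luminescence, normalized to 57 uM ketoconazole as full inhibition.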

[14] = target: Cytochrome P450 2D6 (Homo sapiens) (UniProt P10635); assay: qHTS Assay for Inhibitors and Substrates of Cytochrome P450 2D6 (AID 891);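 further: luciferin methyl ether substrate demethylated by CYP2D6 with NADPH regeneration; on the % scale 0 is the no-effect control and ±100 the full control effect; nearly all actives have a fitted effect of over 60% in size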
Procedure, shortened: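 Human CYP2D6 (5 nM) with 30 uM Luciferin-ME EGE (at Km) in 100 mM KPO4, compound preincubated 10 min, then NADPH regeneration system for 60 min at room temperature. Luciferin read by luminescence; normalized to 1.43 uM quinidine.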

[15] = target: Cytochrome P450 2C19 (Homo sapiens) (UniProt P33261); assay: qHTS Assay for Inhibitors and Substrates of Cytochrome P450 2C19 (AID 899); further: on the % scale 0 is the no-effect control and ±100 the full control effect; nearly all actives have a fitted effect of over 60% in size
Procedure, shortened: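 Human CYP2C19 (5nM) with Luciferin-H EGE at 10uM (its KM) in 50mM KPO4 was preincubated with compound for 10 min at 37C. NADPH regeneration started a 60 min 37C reaction. Luciferin was read by luminescence, normalized to 57uM ketoconazole.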

[16] = qHTS Assay for Identification of Small Molecule Agonists for Thrombopoietin (TPO) Signaling Pathway (AID 917); further: on the % scale 0 is the no-effect control and ±100 the full control effect
Procedure, shortened: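 IL-3-dependent murine pro-B Ba/F3 cells, stably transfected with human TPO receptor and GpIIb-promoter luciferase, are incubated 24 hrs at 37 C with test compound and 26 pM TPO; luciferase signal is read after 10 min at room temperature.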

[17] = target: Muscarinic acetylcholine receptor M1 (Rattus norvegicus) (UniProt P08482); assay: qHTS Assay for Antagonists of Acetylcholine Muscarinic M1 Receptor: Kinetic Measurement of Intracellular Calcium Response (AID 943);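 further: Fluo-4 calcium signal as peak divided by basal fluorescence over 4 min; nearly all actives have a fitted effect of over 75% in size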
Procedure, shortened: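 Rat M1-CHO cells, 2000/well, overnight → Fluo-4 no-wash dye with probenecid, 1 h 37C → compound 10 min, room temp → basal read 6 s → carbachol EC80 (100 nM) → 4 min kinetic read; peak/basal.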

[18] = target: Pyruvate kinase (Leishmania mexicana) (UniProt Q27686); assay: qHTS Validation Assay for Inhibitors of Leishmania Mexicana Pyruvate Kinase (AID 945);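 further: 0% = DMSO only neutral control wells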
Procedure, shortened: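 Luminescent ATP detection (PKLight) after a 1 h room-temperature reaction of 0.2 nM LmPYK E451W mutant with 0.5 mM PEP and 0.1 mM ADP at pH 7.2. Activity is normalized to DMSO-only control wells.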

[19] = target: Pyruvate kinase PKM (Homo sapiens) (UniProt P14618); assay: qHTS Assay for Activators of Human Muscle Pyruvate Kinase (AID 954; active means well fitted curve in the direction sought with a large enough effect, not every such curve was filed as active;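 further: 0% = uninhibited enzyme and -100% = no enzyme or full thiadiazolimine inhibition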)
Procedure, shortened: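 Reaction: 0.1 nM purified PKM2 with 0.5 mM phosphoenolpyruvate and 0.1 mM ADP, room temperature, 1 h. Readout: luciferase-based ATP luminescence after stop reagent. Activators judged against a 0.3 nM enzyme column.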

[20] = target: alpha-glucosidase (Oryza sativa, rice) (UniProt Q653V4); assay: Counterscreen for Glucocerebrosidase Inhibitors: qHTS Assay for Rice alpha-Glucosidase at pH 5.0 (AID 997);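 further: 0% = full activity with enzyme and -100% = basal without enzyme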
Procedure, shortened: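 Rice alpha-glucosidase (4 nM final) with 400 uM 4-methylumbelliferyl-alpha-D-glucopyranoside in citrate buffer pH 5.0, 20 min at room temperature, stopped at pH 10; fluorescence 365/440 nm, compounds 0.7 nM–77 uM, AC50 from Hill fits.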

[21] = qHTS Assay for Lipid Storage Modulators (AID 1519; calls by dose curve); conditions: Drosophila S3 cells, BODIPY lipid droplet/cell ratio, laser cytometry, cells loaded with oleic acid
Procedure, shortened: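 Cells seeded at 5,000 per well were treated with compounds over a concentration series and loaded with oleic acid (400 uM, as added). Lipid droplet fluorescence (488 nm excitation, 500-530 nm channel) was read by laser-scanning cytometry and normalized to 20 uM Triacsin C.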

[22] = target: Ubiquitin carboxyl-terminal hydrolase 1 (Homo sapiens) (UniProt O94782); assay: Inhibitors of USP1/UAF1: Pilot qHTS (AID 504865);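 further: rhodamine fluorescence freed from ubiquitin-rhodamine substrate followed over time; top concentration of the series differs between compounds; on the % scale 0 is the no-effect control and ±100 the full control effect; nearly all actives have a fitted effect of over 35% in size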
Procedure, shortened: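 Enzyme-free wells gave the negative control, while test wells held 1nM USP1/UAF1 preincubated with compound for 15 min at room temperature. Ub-Rho at 150nM final started the reaction, and fluorescence at 480/540 nm was recorded kinetically.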

[23] = target: DNA dC->dU-editing enzyme APOBEC-3G (Homo sapiens) (UniProt Q9HC16); assay: qHTS for inhibitors of Vif-A3G interactions: Validation (AID 588379); further: 0% is about no effect
Procedure, shortened: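 HeLa cells stably expressing Vif and A3G-eYFP, 700 cells/well, incubated overnight at 37 deg C, then exposed to compound overnight at 37 deg C. Inhibition of Vif-mediated degradation read as increased yellow fluorescence (Ex 488/Em 500-530) by laser-scanning cytometry.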

Sequence of Glucocorticoid receptor (Homo sapiens) (P04150 whole entry, looked up, the tested form may be a part): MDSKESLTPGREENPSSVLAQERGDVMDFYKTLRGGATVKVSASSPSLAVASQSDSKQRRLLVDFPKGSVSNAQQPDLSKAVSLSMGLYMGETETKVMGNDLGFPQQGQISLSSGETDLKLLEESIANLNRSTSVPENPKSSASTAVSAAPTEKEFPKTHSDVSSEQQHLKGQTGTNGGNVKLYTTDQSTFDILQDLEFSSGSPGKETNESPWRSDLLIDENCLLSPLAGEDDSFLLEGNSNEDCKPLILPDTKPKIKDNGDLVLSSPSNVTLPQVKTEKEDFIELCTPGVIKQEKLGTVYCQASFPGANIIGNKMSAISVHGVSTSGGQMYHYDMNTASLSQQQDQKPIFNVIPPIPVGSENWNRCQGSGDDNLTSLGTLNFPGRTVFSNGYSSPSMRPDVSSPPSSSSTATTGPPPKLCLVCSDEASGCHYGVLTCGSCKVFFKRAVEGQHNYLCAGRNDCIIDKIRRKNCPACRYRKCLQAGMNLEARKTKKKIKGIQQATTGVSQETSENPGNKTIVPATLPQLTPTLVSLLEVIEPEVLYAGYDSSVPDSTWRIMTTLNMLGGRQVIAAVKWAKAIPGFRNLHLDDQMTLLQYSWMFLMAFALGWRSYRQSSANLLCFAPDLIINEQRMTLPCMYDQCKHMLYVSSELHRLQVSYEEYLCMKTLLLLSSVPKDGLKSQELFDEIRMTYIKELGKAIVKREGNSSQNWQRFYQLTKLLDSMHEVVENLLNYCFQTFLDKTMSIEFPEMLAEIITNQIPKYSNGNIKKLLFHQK
Sequence of Cytochrome P450 2C19 (Homo sapiens) (P33261 whole entry, looked up): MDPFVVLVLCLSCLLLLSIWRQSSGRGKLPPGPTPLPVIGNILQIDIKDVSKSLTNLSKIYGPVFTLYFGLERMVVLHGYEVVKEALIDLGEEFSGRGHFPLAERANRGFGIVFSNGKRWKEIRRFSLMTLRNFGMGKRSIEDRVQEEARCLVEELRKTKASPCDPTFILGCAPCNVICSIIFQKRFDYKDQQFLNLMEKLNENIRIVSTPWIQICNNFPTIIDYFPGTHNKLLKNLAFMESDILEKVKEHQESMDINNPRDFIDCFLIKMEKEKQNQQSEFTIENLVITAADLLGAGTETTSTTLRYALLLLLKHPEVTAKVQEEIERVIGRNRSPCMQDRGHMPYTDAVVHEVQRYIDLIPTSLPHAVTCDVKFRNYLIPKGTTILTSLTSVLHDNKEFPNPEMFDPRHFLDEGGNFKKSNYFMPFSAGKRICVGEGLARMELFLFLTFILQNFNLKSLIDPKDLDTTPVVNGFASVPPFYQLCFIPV
Sequence of Cytochrome P450 1A2 (Homo sapiens) (P05177 whole entry, looked up): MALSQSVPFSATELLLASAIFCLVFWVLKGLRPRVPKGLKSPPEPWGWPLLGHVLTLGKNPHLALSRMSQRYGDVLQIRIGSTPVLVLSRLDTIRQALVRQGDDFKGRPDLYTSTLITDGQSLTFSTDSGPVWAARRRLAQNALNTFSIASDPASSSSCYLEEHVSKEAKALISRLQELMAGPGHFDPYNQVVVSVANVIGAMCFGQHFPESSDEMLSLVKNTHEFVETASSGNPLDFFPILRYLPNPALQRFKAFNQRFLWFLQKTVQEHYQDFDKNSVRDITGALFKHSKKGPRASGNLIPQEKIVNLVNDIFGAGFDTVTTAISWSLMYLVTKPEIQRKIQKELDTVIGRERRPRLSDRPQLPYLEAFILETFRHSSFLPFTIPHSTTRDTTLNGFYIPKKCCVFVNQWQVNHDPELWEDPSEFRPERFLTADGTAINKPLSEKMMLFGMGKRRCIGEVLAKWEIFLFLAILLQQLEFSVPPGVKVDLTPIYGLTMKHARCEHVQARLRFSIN
Sequence of DNA dC->dU-editing enzyme APOBEC-3G (Homo sapiens) (Q9HC16 whole entry, looked up): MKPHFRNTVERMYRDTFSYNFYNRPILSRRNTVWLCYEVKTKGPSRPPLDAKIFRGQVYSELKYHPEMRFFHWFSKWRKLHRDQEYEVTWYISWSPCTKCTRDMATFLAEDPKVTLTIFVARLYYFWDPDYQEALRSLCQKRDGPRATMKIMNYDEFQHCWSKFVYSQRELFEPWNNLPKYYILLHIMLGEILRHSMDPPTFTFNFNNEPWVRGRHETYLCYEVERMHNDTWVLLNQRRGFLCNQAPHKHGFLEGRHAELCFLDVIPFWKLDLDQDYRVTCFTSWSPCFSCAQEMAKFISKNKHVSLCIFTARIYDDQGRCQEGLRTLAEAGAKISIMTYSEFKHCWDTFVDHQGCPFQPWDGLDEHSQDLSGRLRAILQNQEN
Sequence of Cytochrome P450 3A4 (Homo sapiens) (P08684 whole entry, looked up): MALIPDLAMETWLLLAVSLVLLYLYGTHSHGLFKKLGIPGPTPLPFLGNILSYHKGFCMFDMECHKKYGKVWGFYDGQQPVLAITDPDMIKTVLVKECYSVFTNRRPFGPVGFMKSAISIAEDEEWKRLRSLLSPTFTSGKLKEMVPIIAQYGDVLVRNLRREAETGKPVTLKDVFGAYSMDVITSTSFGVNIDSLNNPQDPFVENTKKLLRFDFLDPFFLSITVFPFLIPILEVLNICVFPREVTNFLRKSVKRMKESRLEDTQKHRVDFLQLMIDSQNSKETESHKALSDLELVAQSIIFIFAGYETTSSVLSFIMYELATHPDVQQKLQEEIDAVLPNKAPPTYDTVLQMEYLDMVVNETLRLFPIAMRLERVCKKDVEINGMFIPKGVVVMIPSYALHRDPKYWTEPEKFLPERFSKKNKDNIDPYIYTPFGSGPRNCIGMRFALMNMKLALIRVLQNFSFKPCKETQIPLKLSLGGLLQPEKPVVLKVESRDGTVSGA
Sequence of Cytochrome P450 2C9 (Homo sapiens) (P11712 whole entry, looked up): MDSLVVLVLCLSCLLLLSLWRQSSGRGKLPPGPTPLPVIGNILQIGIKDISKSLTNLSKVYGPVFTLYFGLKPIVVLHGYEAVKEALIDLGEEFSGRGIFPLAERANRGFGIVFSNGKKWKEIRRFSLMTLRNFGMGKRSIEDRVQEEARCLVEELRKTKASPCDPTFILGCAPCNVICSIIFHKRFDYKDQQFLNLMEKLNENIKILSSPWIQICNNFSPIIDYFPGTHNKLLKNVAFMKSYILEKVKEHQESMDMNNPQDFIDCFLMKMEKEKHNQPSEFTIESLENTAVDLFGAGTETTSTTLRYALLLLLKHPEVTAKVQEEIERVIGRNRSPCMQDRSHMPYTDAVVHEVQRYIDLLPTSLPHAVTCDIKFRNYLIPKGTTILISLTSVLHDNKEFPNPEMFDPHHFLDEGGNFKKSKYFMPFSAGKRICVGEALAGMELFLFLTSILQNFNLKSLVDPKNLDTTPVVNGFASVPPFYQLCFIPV
Sequence of Muscarinic acetylcholine receptor M1 (Rattus norvegicus) (P08482 whole entry, looked up): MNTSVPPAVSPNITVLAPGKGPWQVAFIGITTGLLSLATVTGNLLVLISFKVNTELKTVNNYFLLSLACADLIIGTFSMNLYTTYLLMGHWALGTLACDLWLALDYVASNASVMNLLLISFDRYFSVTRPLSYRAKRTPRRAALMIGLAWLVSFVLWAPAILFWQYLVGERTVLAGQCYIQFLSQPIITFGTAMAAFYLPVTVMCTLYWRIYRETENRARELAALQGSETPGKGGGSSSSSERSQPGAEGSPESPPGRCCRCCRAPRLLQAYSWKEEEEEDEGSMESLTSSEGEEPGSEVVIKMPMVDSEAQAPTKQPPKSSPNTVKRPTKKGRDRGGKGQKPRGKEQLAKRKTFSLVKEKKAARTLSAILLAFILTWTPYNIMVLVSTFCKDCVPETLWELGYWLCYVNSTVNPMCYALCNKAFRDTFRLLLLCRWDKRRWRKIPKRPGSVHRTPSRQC
Sequence of Guanine nucleotide-binding protein G(i) subunit alpha-1 (Homo sapiens) (P63096 whole entry, looked up): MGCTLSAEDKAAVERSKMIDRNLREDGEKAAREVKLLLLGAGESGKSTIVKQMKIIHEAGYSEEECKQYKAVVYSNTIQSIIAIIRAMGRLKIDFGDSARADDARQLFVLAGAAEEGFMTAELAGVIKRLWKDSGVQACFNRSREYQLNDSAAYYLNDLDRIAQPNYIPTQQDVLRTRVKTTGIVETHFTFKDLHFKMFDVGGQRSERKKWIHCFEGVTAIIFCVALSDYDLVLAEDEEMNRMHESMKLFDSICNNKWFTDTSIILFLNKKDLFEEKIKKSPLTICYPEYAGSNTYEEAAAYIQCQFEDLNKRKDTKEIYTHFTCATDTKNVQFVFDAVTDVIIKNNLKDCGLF
Sequence of Cytochrome P450 2D6 (Homo sapiens) (P10635 whole entry, looked up): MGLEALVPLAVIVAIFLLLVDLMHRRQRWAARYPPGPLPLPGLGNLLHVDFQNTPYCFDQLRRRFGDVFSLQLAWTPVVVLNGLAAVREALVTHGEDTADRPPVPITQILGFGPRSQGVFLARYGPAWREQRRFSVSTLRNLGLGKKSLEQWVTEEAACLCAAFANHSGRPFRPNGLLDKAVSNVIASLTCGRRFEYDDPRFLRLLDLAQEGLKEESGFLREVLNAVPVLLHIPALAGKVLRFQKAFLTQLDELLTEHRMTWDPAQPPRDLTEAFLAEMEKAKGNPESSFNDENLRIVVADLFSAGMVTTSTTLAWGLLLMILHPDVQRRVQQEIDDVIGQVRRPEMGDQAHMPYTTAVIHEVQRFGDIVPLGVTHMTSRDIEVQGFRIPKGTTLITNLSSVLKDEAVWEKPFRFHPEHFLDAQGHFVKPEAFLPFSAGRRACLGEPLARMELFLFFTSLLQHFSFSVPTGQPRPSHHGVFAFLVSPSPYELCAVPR
Sequence of Pyruvate kinase (Leishmania mexicana) (Q27686 2-499 E452W): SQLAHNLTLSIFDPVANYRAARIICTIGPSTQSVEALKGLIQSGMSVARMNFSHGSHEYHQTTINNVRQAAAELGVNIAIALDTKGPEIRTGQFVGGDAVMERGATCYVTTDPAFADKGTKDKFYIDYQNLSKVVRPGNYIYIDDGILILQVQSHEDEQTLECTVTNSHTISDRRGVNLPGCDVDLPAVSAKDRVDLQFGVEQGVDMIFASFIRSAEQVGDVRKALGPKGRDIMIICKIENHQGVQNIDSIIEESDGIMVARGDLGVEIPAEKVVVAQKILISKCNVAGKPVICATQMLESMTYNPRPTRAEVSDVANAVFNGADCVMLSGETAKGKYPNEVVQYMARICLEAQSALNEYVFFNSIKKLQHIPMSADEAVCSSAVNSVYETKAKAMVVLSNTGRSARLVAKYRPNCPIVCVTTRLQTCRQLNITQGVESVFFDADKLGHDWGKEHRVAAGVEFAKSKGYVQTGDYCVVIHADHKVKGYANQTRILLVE

O=C(O)/C=C1\CCCc2ccccc2C1O (configuration not stated)
inactive: Potency [1] | Potency [2]

O=C(O)[C@H]1CN(CCCP(=O)(O)O)CCN1
-5.69% and -2.47%: max response ([21]; measured here: cell count channel max response)
inactive: activity change, negative = inhibition [3] 1.7% | Potency [4] | activity change, negative = inhibition [5] 8.84% | activity, negative = inhibition [6] 7.55% | Potency [7] > 46 µM | Potency [8] > 46 µM | Potency [9] | Potency [10] | outcome [11] | Potency [12] | Potency [13] | Potency [14] | Potency [15] | Potency [16] | Potency [17] | Potency [18] | outcome [19] | outcome [20] | activity change, negative = inhibition ([21]; at 57.5 µM (top of the series)) 5.99% and -0.486% | Potency [22] | Potency [23] | Potency [1] | Potency [2]
0.367% and -3.68%: max response ([21]; measured here: lipid channel max response)
